Most compounds without a hit are left out; they make up all but 10% or so of the library.
MCF10A rerep: induces DNA re-replication in MCF 10a normal breast cells | MCF 10A DNA re-replication, Hoechst nuclear intensity, 48 h | Potency, µM (top dose mostly 46.1 µM), actives largely listed as activators | 2.9% of 350,000 active; further: nearly all actives have a fitted effect of over 50% in size
SW480 rereplic: inducers of DNA re-replication in SW480 colon cancer cells; 1.8% of 340,000 active; SW480 DNA re-replication, Hoechst DNA content imaging, 48 h; AID 624297; Potency, µM (titrated, usually from 46.1 µM), actives largely listed as activators; further: nearly all actives have a fitted effect of over 55% in size
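Compounds, transferred as 23 nL by pin tool, were incubated with cells for 48 hr; DNA content per nucleus was then quantified by Hoechst staining and fluorescence plate imaging.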
VP16 counter: Gal4-VP16 reporter inhibition counter-screen. Drosophila S2 Gal4-VP16 UAS-luciferase, luminescence, 20 h. Potency, µM (highest dose often 53.6 µM), actives largely listed as inhibitors. 3.5% of 310,000 active. AID 2546;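 further: Gal4-VP16 expression switched on by copper sulfate through the metallothionein promoter; nearly all actives have a fitted effect of over 50% in size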
ELG1 DNA repair: inhibitors of ELG1-dependent DNA repair in HEK293T cells; HEK293T ELG1-luciferase reporter, luminescence, 16 h; DNA damage induced by 5-fluorouridine; Potency, µM (doses to about 46.1 µM), actives largely listed as inhibitors; 2.3% of 330,000 active; AID 504467; further: nearly all actives have a fitted effect of over 55% in size
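Luminescence from the luciferase reporter, measured 30 min after ONE-Glo reagent at room temperature, was the read-out. Beforehand, 2,000 cells per well were exposed for 16 hr at 37 °C to 5-fluorouridine together with compound or vehicle.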
RORgamma inh: ROR gamma (mouse) transcription inhibition; Drosophila S2 Gal4-RORgamma UAS-luciferase reporter, 20 h; Potency, µM (titrated, usually from 53.6 µM), actives largely listed as inhibitors; 5.4% of 310,000 active; AID 2551; further: nearly all actives have a fitted effect of over 60% in size
Target sequence (P51450 whole entry, looked up, the tested form may be a part): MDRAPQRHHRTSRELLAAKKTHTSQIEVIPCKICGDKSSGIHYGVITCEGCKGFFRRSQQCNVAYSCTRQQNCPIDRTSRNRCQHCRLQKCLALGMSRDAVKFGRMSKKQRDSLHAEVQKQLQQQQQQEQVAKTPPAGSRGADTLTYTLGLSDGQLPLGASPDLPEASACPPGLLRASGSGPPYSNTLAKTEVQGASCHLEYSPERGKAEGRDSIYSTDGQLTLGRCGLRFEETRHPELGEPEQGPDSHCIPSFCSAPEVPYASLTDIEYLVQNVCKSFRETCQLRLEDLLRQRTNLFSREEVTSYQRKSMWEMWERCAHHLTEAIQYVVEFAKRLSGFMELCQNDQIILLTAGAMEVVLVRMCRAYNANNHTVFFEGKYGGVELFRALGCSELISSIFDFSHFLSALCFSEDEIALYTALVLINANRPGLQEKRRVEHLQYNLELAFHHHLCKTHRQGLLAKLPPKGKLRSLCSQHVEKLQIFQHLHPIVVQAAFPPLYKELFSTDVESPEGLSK
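Stable Schneider cell line, Gal4 DNA-binding domain fused to ROR gamma, UAS-luciferase. Cmpd 1 hr RT → CuSO4 700 uM final → 20 hr RT → luciferase reagent 10 min → luminescence.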
A number is an active result; – = inactive; ? = inconclusive; · = not tested or not shown; [ ] = remark or other dose. The call rests on the fitted dose curve; in most records, active means well fitted curve in the direction sought with a large enough effect; inconclusive means small, poorly fitted or top-dose-only effect, or another doubt; inactive means no such curve, though single readings can be large; an effect the other way counts as inactive or inconclusive.

SMILES	MCF10A rerep	SW480 rereplic	VP16 counter	ELG1 DNA repair	RORgamma inh
CC1=NN(S(=O)(=O)c2ccc(C)cc2)C(=O)c2ccccc2O1	–	–	–	?	–
Cc1cc(C)n(Cc2ccc(NC(=O)c3nn(C)cc3[N+](=O)[O-])cc2)n1	2.3µM	2.9µM	–	?	?
CCS(=O)(=O)c1ncc(Cl)c(C(=O)Nc2ccc(S(=O)(=O)N(C)c3ccccc3)cc2)n1	?	10µM	2.8µM	?	2.8µM
CCCCNc1c(-c2ccc(OC)c(SC(C)CC)c2)nc2ccc(Cl)cn12 (centres undefined)	21µM	–	·	–	·
COC(=O)c1sccc1NC(=O)c1cc(-c2ccc(C)cc2C)nc2ccccc12	12µM	–	–	?	–
CC(=O)N(/N=C1\Sc2ccccc2C1=O)c1cccc(C)c1	–	–	?	?	7.1µM
O=S(=O)(c1ccccc1Br)N1CCC(O)(c2cccnc2)CC1	–	–	–	–	–
Cc1ccc(N2CCC(N3CCN(C4CCCCC4)C(CCO)C3)CC2)cc1 (centres undefined)	–	–	–	–	–
CCCc1ccc(C2=Nn3c(nnc3C(C)C)SC2)cc1	–	–	–	–	–
CCN(CC)CCCNC(=O)c1cc2nc(-c3ccccc3)cc(C(F)(F)F)n2n1	1.03µM	–	–	–	–
CCc1ccc(CNC(=O)c2ccc3nc(C4CCCCC4)oc3c2)nc1	·	·	11.2µM	?	6.31µM
OCC[C@H]1C[C@H](O)[C@@H](O)[C@@]2(CCc3ccccc3O2)O1	–	–	·	?	·
Cc1ccc(-n2ncc3c2CCCC3NC(=O)c2ccoc2)cc1C (centres undefined)	–	–	–	–	–
Cc1nnc(NC(=O)CCSCCC(=O)Nc2nnc(C)s2)s1	–	–	–	–	–
Cc1ccc(CNC(=O)COC(=O)CN2C(=O)C3CC=CCC3C2=O)cc1 (centres undefined)	–	–	·	–	·
CC(=O)N1CCN(c2ccc(Nc3ncnc4c3oc3ccccc34)cc2)CC1	?	–[9.22 µM]	?	?	–
COc1ccc2nc(NC(=O)c3c(C)noc3C)sc2c1	–	–	·	?	·
COc1ccc(OC)c(C2CC(=O)c3c([nH]c(C(=O)OCC4CCCO4)c3C)C2)c1 (centres undefined)	15µM	?	–	10µM	–
COc1ccc(NC(=S)NNC(=O)COc2ccc(Cl)cc2Cl)cc1	–	–	–	–	?
Cc1nn(C)c(C)c1/C=C/C(=O)O	–	–	–	–	–
COc1ccc(Oc2nc(-c3ccccn3)nc3ccccc23)cc1	–	?	2.51µM	9.2µM	0.398µM
CCS(=O)(=O)N1CCN(c2ccc(C(=O)NC34CC5CC(CC(C5)C3)C4)cc2[N+](=O)[O-])CC1	–	–	–	23µM	?
Cc1ccc(/C=C/C(=O)Nc2nccs2)o1	–	–	?	?	?
COc1ccccc1-n1cc(-c2ccccc2)c2c(=S)nc[nH]c21	?	–	1µM	–	1µM
Cc1ccc(S(=O)(=O)/N=C(\N)Nc2nc(C)c3cc(C)ccc3n2)cc1	–	–	–	–	–
SMILES	MCF10A rerep	SW480 rereplic	VP16 counter	ELG1 DNA repair	RORgamma inh
c1ccc(CNc2ncnc3sccc23)cc1	–	–	17.8µM	–	–
O=C(COC(=O)CCc1ccc(S(=O)(=O)N2CCOCC2)cc1)Nc1ccccc1OC(F)F	–	–	·	–	·
CCc1ccccc1NC(=S)NN	·	·	?	–	11.2µM
COc1ccc(NC(=O)COC(=O)CCNS(=O)(=O)c2ccccc2)cc1OC	–	–	–	–	–
Cc1ccc(NC(=O)NNC(=O)Cn2nc(-c3ccccc3)c(-c3ccccc3)c(C#N)c2=O)cc1	1.5µM	2.9µM	–	–	–
CNC(=O)NC(=S)NC(=O)c1ccc(OC)cc1	–	–	–	?	11µM
Cc1cc(/C=C2\SC(=Nc3ccccc3)NC2=O)c(C)n1-c1ccc(S(N)(=O)=O)cc1	–	7.3µM	–	11µM	?
O=C(Nc1nc2cc(Cl)ccc2s1)C1CCCN(S(=O)(=O)c2cccc3cccnc23)C1 (centres undefined)	?	–	–	16.4µM	–
Cc1c(C(=O)NCc2cccnc2)oc2ccc(S(=O)(=O)N3CCCCCC3)cc12	–	–	·	18µM	–[0.365 µM]
CCn1nc(NC(=O)c2ccncc2)c2cc3cccc(C)c3nc21	–	–	–	–	–
COc1ccc(CCn2c(=N)c(C(=O)NCc3ccco3)cc3c(=O)n4ccccc4nc32)cc1OC	–	–	·	·	·
NC(N)=Nc1nc2ccc(Cl)cc2c(=O)[nH]1	–	–	–	–	–
CC(C)N1C(=O)/C(=C\c2nc3ccccc3c(=O)n2-c2ccccc2)c2ccccc21	?	2.9µM	?	13µM	–
CCOc1ccccc1NC(=O)Nc1cccc(S(N)(=O)=O)c1	–	–[9.22 µM]	–	–	–
COc1cccc(C(=O)Nc2nnc(-c3ccc(Cl)cc3)o2)c1	–	–	1.58µM	–	?
CCn1c(Oc2ccc(F)cc2)nc2c1c(=O)n(C)c(=O)n2C	–	–	–	8.2µM	–
CCNC(=S)NNC(=O)c1cccs1	–	–	–	–	11µM
COC(=O)CSC1=C(C#N)C(c2ccc(F)cc2)CC(=O)N1 (centres undefined)	–	–	–	–	?
O=C(Nc1ccc(-c2nc3ccccc3s2)c(O)c1)C1=COCCO1	?	–	?	?	0.501µM
COc1ccccc1CN1CC(C(=O)NCc2cc(F)cc(C(F)(F)F)c2)CCC1=O (centres undefined)	–	–	–	–	–
CCCc1nc(N2CCOCC2)c2sc(=S)n(-c3ccccc3)c2n1	·	·	–	–	–
COc1ccc(C)cc1NC(=O)COC(=O)c1ccc2ccccc2n1	–	–	·	–	·
Cc1c(C(=O)NCc2ccccc2)oc2ccc(S(=O)(=O)N3CCCC3)cc12	–	–	–	15µM	–
COc1cc(/C=C/C(=O)c2ccc(NS(=O)(=O)c3ccc(C)cc3)cc2)cc(OC)c1O	18.4µM	?	?	10.3µM	?
O=C(O)[C@@H](O)c1ccccc1	–	–	–	·	–
Fc1ccc2cnc(CCO[C@H]3CCCCO3)cc2c1	–	–	·	?	·
Cc1ccn2c(c1)nc(=S)n2C(=O)c1ccccc1	–	–	2.51µM	?	3.98µM
CC(C)(C)Nc1nc(C#N)nc(Nc2ccccc2)n1	·	·	–	·	·
O=C(/C=C/c1cccc(Br)c1)N1CCN(c2ccccn2)CC1	–	–	–	–	–
